Test results: PubChem BioAssay (Tox21)
Where “and” joins values, the source holds several entries; their conditions need not be identical. Equal values may be shown once. Records with an inconclusive call do not appear. Calls of active or inactive are those of the source. Unless noted, the call rests on the fitted dose curve; in most records, active means well fitted curve in the direction sought with a large enough effect in the repeat runs; inconclusive means weak or mixed curves; inactive means no such curve, though single readings can be large; an effect the other way counts as inactive or inconclusive.

Key:
[1] = qHTS assay for small molecule agonists of the p53 signaling pathway (AID 651631; calls by dose curve; further: nearly all actives have a fitted effect of over 15% in size; further: potency means the concentration at half of the fitted maximal effect)
Method in brief: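 HCT-116 p53RE-bla reporter line, 16 h compound treatment at 37 °C, then fluorescence after 2 h with B/G FRET substrate.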

[2] = qHTS assay for small molecules that induce genotoxicity in human embryonic kidney cells expressing luciferase-tagged ATAD5 (AID 651632); further: nearly all actives have a fitted effect of over 15% in size
Method in brief: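 Luminescence read-out: after 16 hr compound exposure at 37C, ATAD5-luciferase HEK293T cells received Amplite, 30 min RT, then CCD imaging. A rise in signal marks genotoxic stress.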

[3] = qHTS assay for small molecule agonists of the p53 signaling pathway - cell viability (AID 651633; calls by dose curve;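 further: p53RE-bla HCT reporter cells with a stable beta-lactamase p53 reporter; series mostly up to about 83 µM; nearly all actives have a fitted effect of over 30% in size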)
Method in brief: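 Viability counter-read: CellTiter-Glo luminescence (30 min, room temperature) in the same p53RE-bla plates. These plates had been exposed to compounds for 16 h at 37 C.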

[4] = qHTS assay for small molecules that induce genotoxicity in human embryonic kidney cells expressing luciferase-tagged ATAD5 - cell viability (AID 651634; calls by dose curve; further: nearly all actives have a fitted effect of over 25% in size; further: potency means the concentration at half of the fitted maximal effect)
Method in brief: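 HEK293T ATAD5-luc cells, 2,000/well; compound 15.5 hr, 37C/5% CO2; CellTiter-Fluor 30 min, 37C; fluorescence read.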

[5] = qHTS assay for small molecule disruptors of the mitochondrial membrane potential - cell viability (AID 720634; calls by dose curve; further: nearly all actives have a fitted effect of over 20% in size; further: potency means the concentration at half of the fitted maximal effect)
Method in brief: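 Luminescence from CellTiter-Glo (ATP content) gave viability in HepG2 cells, read in the same wells as the MMP dye assay after 1 hr compound exposure at 37 C.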

[6] = qHTS assay for small molecule disruptors of the mitochondrial membrane potential (AID 720635); further: potency means the concentration at half of the fitted maximal effect
Method in brief: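 Mitochondrial membrane potential tracked with Mito-MPS dye, red aggregates (ex 540/em 590 nm) against green monomers (ex 490/em 535 nm). Compound treatment 1 hr at 37C, dye 30 min in HepG2.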

[7] = qHTS assay to test for compound auto fluorescence at 590 nm (red) in HepG2 cells (AID 720674)
Method in brief: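 1 hr compound incubation on HepG2 cells, 37 C, 5% CO2; plate read ex 540 nm / em 590 nm; intensities reported as Rose Bengal sodium equivalents.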

[8] = qHTS assay to test for compound auto fluorescence at 535 nm (green) in HepG2 cells (AID 720675)
[9] = qHTS assay to test for compound auto fluorescence at 460 nm (blue) in HEK293 cells (AID 720678)
Method in brief: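 Measured: blue fluorescence (Ex 405/Em 460 nm) of compound-treated HEK293 cells, incubated overnight at 37C with 5% CO2 and scaled to triamterene equivalents.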

[10] = qHTS assay to test for compound auto fluorescence at 590 nm (red) in HEK293 cells (AID 720679)
Method in brief: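 Using HEK293 cells at 2,000 per well, the screen added 23 nL of each compound after cell attachment and incubated overnight (37C, 5% CO2). The plate reader then captured red-label fluorescence, Ex/Em 540/590nm.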

Measured: Potency

Cc1ccc2c(c1)C1CN(C)CCC1N2 (stereo not drawn)
not listed: [10]
inactive: all other assays above

C=CC(=O)OCCN(C)C
inactive: all assays above

COC1=CC(=O)O[C@@H](/C=C/c2ccccc2)C1
inactive: all assays above

CCNc1nc(NCC)nc(SC)n1
not listed: [10]
inactive: all other assays above

ClC(Cl)(Cl)Cl
not listed: [7] | [10]
inactive: all other assays above

CC(C)(C)C(=O)C(Cl)Cl
not listed: [10]
inactive: all other assays above

CC(C)(C)C(=O)Cl
not listed: [7] | [10]
inactive: all other assays above

CCCCCCC(=O)CCCCCC/C=C/C[C@@H](O)[C@H](O)[C@@](N)(CO)C(=O)O
not listed: [10]
inactive: all other assays above

N#CN=C1SCCN1Cc1ccc(Cl)nc1
inactive: all assays above

O=C(Cl)C(Cl)(Cl)Cl
not listed: [10]
inactive: all other assays above

COP(=O)(O)OC
inactive: all assays above

CCC1(c2ccccc2)CCC(=O)NC1=O (stereo not drawn)
inactive: all assays above

O=C/C=C/c1ccco1
inactive: all assays above

Cn1c(N)nc2c3cccnc3ccc21
inactive: all assays above

CC1=C2[C@H]3OC(=O)[C@@H](C)[C@@H]3CC[C@@]2(C)C=CC1=O
inactive: all assays above

COc1cc(CC(C)N)cc(OC)c1OC (stereo not drawn)
inactive: all assays above

CC(C)NCC(O)c1ccc([N+](=O)[O-])cc1 (stereo not drawn)
inactive: all assays above

CCCCCCCC(=O)Cl
inactive: all assays above

Clc1nc(Cl)nc(Nc2ccccc2Cl)n1
inactive: all assays above

CC#Cc1cc(C)nc(Nc2ccccc2)n1
active: [6] 27.3 µM
not listed: [10]
inactive: all other assays above

C/C(=N\NC(=O)Nc1cc(F)cc(F)c1)c1ncccc1C(=O)O
not listed: [10]
inactive: all other assays above

C=C(Cl)CCl
inactive: all assays above

C[C@H]1CCCC(=O)CCC/C=C/c2cc(O)cc(O)c2C(=O)O1
active: [1] 9.33 µM and 22.4 µM | [4] 20.9 µM | [5] 11.7 µM and 20 µM | [6] 2.34 µM and 4.47 µM
not listed: [10]
inactive: all other assays above

Oc1ccc(Cc2ccc(O)cc2)cc1
active: [6] 54.9 µM
inactive: all other assays above

ClCOCCl
inactive: all assays above
